Only some compounds are listed: those with a hit (about 12% of all), similar ones and a draw of the others.
G9a inh = G9a (human) methyltransferase inhibition | Potency, µM (top dose mostly 102 µM), without a hit: top-dose activity, negative = inhibition, hits mostly inhibitors | Q96KQ7 | 350,000 tested, 8.8% active | G9a H3K9 monomethylation, AlphaScreen, 2 h | AID 504332; note: % is set by controls: 0 for no effect and ±100 for the full control effect; nearly all actives have a fitted effect of over 75% in size
Target sequence (Q96KQ7 913-1193 limits assumed): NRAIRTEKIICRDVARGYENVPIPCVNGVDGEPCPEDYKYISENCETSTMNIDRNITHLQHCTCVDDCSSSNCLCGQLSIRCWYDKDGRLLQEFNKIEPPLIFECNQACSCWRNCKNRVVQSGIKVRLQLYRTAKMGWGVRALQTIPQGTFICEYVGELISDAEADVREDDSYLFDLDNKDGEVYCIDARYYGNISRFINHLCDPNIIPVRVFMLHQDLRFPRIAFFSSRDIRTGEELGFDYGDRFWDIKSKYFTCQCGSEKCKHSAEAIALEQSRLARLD
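Quantitative HTS format: methyltransferase activity on a biotin-tagged H3K9 peptide is measured by AlphaScreen, using a rabbit anti-monomethyl-H3K9 antibody with streptavidin donor and anti-IgG acceptor beads. Final levels are 20 nM enzyme, 500 nM peptide, 20 uM SAM; 2 h RT.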
JMJD2A Tudor inh = JMJD2A Tudor domain (human) inhibition. AlphaScreen JMJD2A-Tudor / H3K4me3 peptide binding. Potency, µM (titrated, usually from 114 µM), inactives show at the highest dose activity change, negative = inhibition, hits mostly inhibitors. O75164. 390,000 tested, 4.4% active; note: % is set by controls: 0 for no effect and ±100 for the full control effect; nearly all actives have a fitted effect of over 50% in size
HP1b chromo inh = HP1-beta chromodomain-methylated histone interaction inhibition. 390,000 tested, 0.56% active. AID 540317. P83916. Potency, µM (titrated, usually from 114 µM), inactives show at the highest dose activity change, negative = inhibition, hits mostly inhibitors. AlphaScreen HP1-beta / biotin-H3K9me3 peptide binding; note: nearly all actives have a fitted effect of over 70% in size
Target sequence (P83916 whole entry, looked up): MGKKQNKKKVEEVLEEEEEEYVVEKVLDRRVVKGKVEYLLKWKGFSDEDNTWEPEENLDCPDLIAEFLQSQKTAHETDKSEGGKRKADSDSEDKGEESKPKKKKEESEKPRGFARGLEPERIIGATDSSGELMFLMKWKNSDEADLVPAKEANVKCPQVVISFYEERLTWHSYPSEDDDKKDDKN
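HP1-beta protein (50 nM final) preincubated 30 min at room temperature with biotinylated H3(1-18)K9me3 peptide (50 nM) in PBS pH 7.4, 0.01% Tween-20, then compound added for 30 min. AlphaScreen streptavidin donor/nickel chelate acceptor beads (10 ug/mL final), 30 min dark, luminescence read.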
TDP1 block = blocks human tyrosyl-DNA phosphodiesterase 1. AID 485290. recombinant TDP1, AlphaScreen DNA substrate cleavage. Potency, µM (series often up to 130 µM), for inactives: top-dose activity change, negative = inhibition, hits mostly inhibitors. Q9NUW8. 350,000 tested, 0.28% active; note: % is set by controls: 0 for no effect and ±100 for the full control effect; nearly all actives have a fitted effect of over 40% in size
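Recombinant human Tdp1 (E. coli-expressed, 1 nM final) preincubated with compounds 15 min at room temperature, then 5'-biotin/3'-phosphotyrosine-FITC DNA substrate (15 nM final) added for 5 min. AlphaScreen beads (10 ug/ml final) added 10 min; cleavage lowers signal.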
BAZ2B block = blocks human BAZ2B | AlphaScreen BAZ2B-H3K14Ac peptide displacement | 360,000 tested, 4.4% active | Q9UIF8 | Potency, µM (titrated, usually from 114 µM), for inactives: at the top dose activity change, negative = inhibition, usual class: inhibitors; note: % is set by controls: 0 for no effect and ±100 for the full control effect; nearly all actives have a fitted effect of over 60% in size
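AlphaScreen luminescence quantifies BAZ2B engagement of H3K14Ac peptide; the protein and biotinylated peptide are both at 50 nM final, buffer PBS pH 7.4 with 0.01% Tween-20, all steps at room temperature.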
Sfp PPTase inh = inhibitors of Bacillus subtilis Sfp phosphopantetheinyl transferase; 310,000 tested, 3.5% active; Potency, µM, inactives show largest response in the series, negative = inhibition, hits mostly inhibitors; Biochemical Sfp PPTase activity, qHTS; Q9F4F7;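 note: the enzyme is Sfp with the accession as filed and its product quenches rhodamine fluorescence; 0% = enzyme reaction without inhibitor and -100% = no enzyme wells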
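Reaction rates are the 30-min fluorescence difference (ex 525, em 598 nm) in wells containing 15 nM Sfp, 5 uM rhodamine-CoA and 12.5 uM BHQ-2-YbbR at pH 7.6 with 10 mM MgCl2.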
* = called active by the depositor; [ ] = another dose, or the depositor's remark. Calls come from the whole dose curve; as a rule, active = well fitted curve in the direction sought with a large enough effect; inconclusive = small, poorly fitted or top-dose-only effect, or another doubt; inactive = no such curve, though single readings can be large; an effect the other way counts as inactive or inconclusive. Potency is the fitted concentration of half-maximal effect.

`CCN(CC)c1ccc(C2Nc3cccc4cccc(c34)N2)cc1` gave JMJD2A Tudor inh inconclusive, HP1b chromo inh inconclusive, BAZ2B block -27.8% and Sfp PPTase inh -13.3%.
Screening COc1ccc(C(CCN2CCOCC2)c2c(OC)cc(OC)c3c(-c4ccccc4)cc(=O)oc23)cc1 (stereo not given) returned G9a inh inconclusive, JMJD2A Tudor inh inconclusive, HP1b chromo inh -4.4%, TDP1 block 4.7%[56.1 µM] and Sfp PPTase inh inconclusive.
`COc1cc2[nH]c(=S)nc(NCCCOC(C)C)c2cc1OC` gave G9a inh 44.7µM*, JMJD2A Tudor inh inconclusive, HP1b chromo inh 23.5%, TDP1 block 3.6%, BAZ2B block 50.1µM* and Sfp PPTase inh -20.1%.
For Cc1cc(=S)[nH]c(=S)[nH]1 the results were JMJD2A Tudor inh -14.7%[11.4 µM], HP1b chromo inh 51.0%, TDP1 block 2.9%, BAZ2B block -5.9% and Sfp PPTase inh 44.7µM*.
Screening COc1ccc2[nH]c(S(=O)Cc3ncc(C)c(OC)c3C)nc2c1 (stereo not given) returned G9a inh 15.8µM*, JMJD2A Tudor inh 50.1µM*, BAZ2B block -28.5% and Sfp PPTase inh -24.2%.
For COCCN(CC(=O)NCC1CCCO1)C(=O)CCC(=O)Nc1cc(C)ccn1 (stereo not given) the results were G9a inh 28.2µM*, JMJD2A Tudor inh -7.8%, HP1b chromo inh 46.9%, TDP1 block 7.7%, BAZ2B block 21.7% and Sfp PPTase inh -9.3%.
CCn1c2ccccc2c2cc(N)ccc21 was read as G9a inh 5.62µM*, JMJD2A Tudor inh inconclusive, HP1b chromo inh inconclusive, TDP1 block 9.6%, BAZ2B block -32.4% and Sfp PPTase inh -22.1%.
Cc1[nH]cnc1CSCc1ccc(Cl)cc1 was read as G9a inh 25.1µM*, JMJD2A Tudor inh -19.6%, HP1b chromo inh 32.1%, TDP1 block 0.0%, BAZ2B block inconclusive and Sfp PPTase inh 0.1%.
`Cc1ccc(-c2csc(=Nc3ccccc3)n2CCCO)cc1` gave G9a inh 15.8µM*, JMJD2A Tudor inh 35.5µM*, HP1b chromo inh inconclusive, TDP1 block 16.1% and BAZ2B block 44.7µM*.
`S=c1[nH]nc(C23CC4CC(CC(C4)C2)C3)n1Cc1ccco1` gave G9a inh -8.7%[0.0925 µM], JMJD2A Tudor inh 50.1µM*, HP1b chromo inh 3.8%, TDP1 block 5.9%, BAZ2B block inconclusive and Sfp PPTase inh -13.3%.
For O=C(Cc1ccccc1)Nc1ccc(N2CCCC2)cc1 the results were G9a inh 8.91µM*, JMJD2A Tudor inh inconclusive, HP1b chromo inh -6.0%, TDP1 block 4.0%, BAZ2B block inconclusive and Sfp PPTase inh inconclusive.
COc1ccc(-c2noc(CCC(=O)N3CCN(c4cccc(F)c4)CC3)n2)cc1 was read as JMJD2A Tudor inh -14.4%, HP1b chromo inh 25.2% and TDP1 block 0.6%[56.1 µM].
For Cc1cc(-c2ccccc2)nc2cc(C(=O)Nc3ccc(Cl)c(Cl)c3)nn12 the results were G9a inh inconclusive, JMJD2A Tudor inh inconclusive, HP1b chromo inh 7.9%, TDP1 block -4.0%[12.3 µM] and BAZ2B block inconclusive.
`O=C(CCC(=O)N1CCOc2ccc(Cl)cc21)NCc1ccccc1` gave G9a inh 29.9%, JMJD2A Tudor inh 0.7%, HP1b chromo inh 30.8%, BAZ2B block 0.8% and Sfp PPTase inh -3.4%.
For C/C(=N/NS(=O)(=O)c1ccc(C)cc1)c1c[nH]c2ccccc12 the results were G9a inh 25.1µM*, JMJD2A Tudor inh -17.8%, HP1b chromo inh 30.1%, TDP1 block 5.0%[56.1 µM], BAZ2B block -17.1% and Sfp PPTase inh -13.2%.
Screening COC(=O)C1=C(C)N=c2s/c(=C/c3cccs3)c(=O)n2C1c1cccs1 (stereo not given) returned G9a inh 5.3%[12.7 µM], JMJD2A Tudor inh -19.1%[57.1 µM], HP1b chromo inh 52.2%, TDP1 block 1.0%, BAZ2B block -30.7% and Sfp PPTase inh 11.5%.
O=C(Nc1ccc(S(=O)(=O)N2CCCC2)cc1)c1ccc([N+](=O)[O-])cc1 was read as G9a inh 16.3%, JMJD2A Tudor inh -28.4%, HP1b chromo inh 17.5%, TDP1 block 0.4%, BAZ2B block -0.7% and Sfp PPTase inh 3.7%.
CCOc1ccc(-c2nnc3ccc(SCC(=O)Nc4nc5ccccc5s4)nn23)cc1 was read as G9a inh -12.8%, JMJD2A Tudor inh -9.3%, HP1b chromo inh 40.4%, TDP1 block 6.9%, BAZ2B block 5.6% and Sfp PPTase inh inconclusive.
Screening COc1ccc(NS(=O)(=O)c2ccc(I)cc2)cc1N1CCN(C)CC1 returned TDP1 block 13.4% and Sfp PPTase inh -12.3%.
`CC1CN(CCOCCSc2ccccc2)CC(C)O1` (stereo not given) gave G9a inh 35.2%[12.7 µM], JMJD2A Tudor inh -15.9%, HP1b chromo inh 18.3%, TDP1 block 5.5%, BAZ2B block -19.3% and Sfp PPTase inh 2.5%.
`O=C(CCCc1ccccn1)c1ccc(-c2ccccc2)cc1` gave JMJD2A Tudor inh 115.9% and HP1b chromo inh 149.6%.
For O=C1/C(=C/c2ccco2)Cc2ccccc21 the results were G9a inh inconclusive, JMJD2A Tudor inh -30.7%, HP1b chromo inh -19.7%, TDP1 block 5.4%, BAZ2B block inconclusive and Sfp PPTase inh -9.9%.
Screening O=C(CCc1c[nH]c2ccccc12)NCCc1ccccc1 returned G9a inh 19.0%, JMJD2A Tudor inh -26.9%, HP1b chromo inh -19.2%, TDP1 block 3.7%[0.0935 µM], BAZ2B block -38.0% and Sfp PPTase inh 8.7%.
CNC(=S)Nc1cc(S(=O)(=O)Nc2cc(Cl)ccc2Cl)ccc1N1CCCC1 was read as G9a inh 50.1µM*, JMJD2A Tudor inh inconclusive, HP1b chromo inh -8.1%, BAZ2B block -38.2% and Sfp PPTase inh -9.0%.
`CCOC(=O)c1cnc2ccc(OC)cc2c1NCc1ccccc1` gave G9a inh 190.6%, JMJD2A Tudor inh 48.6%, HP1b chromo inh 114.6%, BAZ2B block 100.6% and Sfp PPTase inh -8.5%.
Screening COc1cc2ccccc2cc1C(=O)N(CCN(C)C)c1nc2c(OC)ccc(OC)c2s1 returned G9a inh 44.7µM*, JMJD2A Tudor inh 39.8µM*, HP1b chromo inh inconclusive, TDP1 block 14.6%, BAZ2B block inconclusive and Sfp PPTase inh -25.0%.
For CN(c1ccccc1)S(=O)(=O)c1cccc(C(=O)Nc2ncn[nH]2)c1 the results were G9a inh 23.9%, JMJD2A Tudor inh inconclusive, HP1b chromo inh 47.1%, BAZ2B block inconclusive and Sfp PPTase inh 2.2%.
For COC(=O)c1cccc(NC(=S)Nc2cc(Cl)ccc2OC)c1 the results were JMJD2A Tudor inh -20.1%, HP1b chromo inh inconclusive, TDP1 block 4.8%, BAZ2B block -14.3% and Sfp PPTase inh 20µM*.
Screening O=C(Cn1nc(Cl)nc1Cl)Nc1ccccc1 returned G9a inh 50.1µM*, JMJD2A Tudor inh 0.0%, HP1b chromo inh 16.4%, TDP1 block -9.6%, BAZ2B block 1.0% and Sfp PPTase inh 6.7%.
COc1ccc(C(=O)C2CCCN(C(=O)c3ccc4cc[nH]c4c3)C2)c(C)c1 (stereo not given) was read as G9a inh -32.7%, JMJD2A Tudor inh -16.1%, HP1b chromo inh 32.4%, TDP1 block 0.0%, BAZ2B block -11.8% and Sfp PPTase inh 16.4%.
COC(=O)c1c(C)oc2ccc(N(C(=O)Oc3ccccc3)S(=O)(=O)c3ccc(C(C)(C)C)cc3)cc12 was read as G9a inh -36.6%[59 µM], JMJD2A Tudor inh -27.1%, HP1b chromo inh -0.4%, TDP1 block 3.1%[12.3 µM] and BAZ2B block -7.8%.
O=C(Cn1cc(S(=O)(=O)c2ccc(F)cc2)c(=O)c2cc3c(cc21)OCO3)Nc1ccccc1 was read as G9a inh 15.0%[59 µM], JMJD2A Tudor inh -17.9%, HP1b chromo inh 12.6%, TDP1 block 1.3% and BAZ2B block 5.6%.
`CCOc1ccc(S(=O)(=O)N2CCN(C(=O)c3ccc(-n4cncn4)c([N+](=O)[O-])c3)CC2)cc1` gave G9a inh -0.1%[0.501 µM], JMJD2A Tudor inh -11.6%, HP1b chromo inh 17.1%, TDP1 block 8.0% and BAZ2B block -4.8%.
